Screening data: PubChem, National Center for Advancing Translational Sciences (NCATS)
HP1b binding inh = inhibitors of HP1-beta chromodomain binding to methylated histone tails; Potency, µM (titrated, usually from 114 µM), for inactives: at the highest dose activity change, negative = inhibition, actives largely listed as inhibitors; 0.56% of 390,000 active; AlphaScreen HP1-beta / biotin-H3K9me3 peptide binding; AID 540317; P83916; further: nearly all actives have a fitted effect of over 70% in size
Target sequence (P83916 whole entry, looked up): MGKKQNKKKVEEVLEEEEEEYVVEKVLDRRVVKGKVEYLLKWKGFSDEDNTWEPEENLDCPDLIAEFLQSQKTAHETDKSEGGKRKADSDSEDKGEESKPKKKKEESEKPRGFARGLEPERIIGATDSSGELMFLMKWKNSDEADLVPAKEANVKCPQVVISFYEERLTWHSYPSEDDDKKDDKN
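Compound inhibition of the preformed complex between 50 nM HP1-beta and 50 nM biotinylated H3K9me3 peptide was read by AlphaScreen. Buffer was PBS pH 7.4 with 0.01% Tween-20. Incubations ran 30 min at room temperature, with 10 ug/mL donor/acceptor beads.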
G9a block = blocks human histone lysine methyltransferase G9a; AID 504332; Potency, µM (titrated, usually from 102 µM), without a hit: top-dose activity, negative = inhibition, hits mostly inhibitors; 8.8% of 350,000 active; G9a H3K9 monomethylation, AlphaScreen, 2 h; Q96KQ7; further: on the % scale 0 is the no-effect control and ±100 the full control effect; nearly all actives have a fitted effect of over 75% in size
Target sequence (Q96KQ7 913-1193 limits assumed): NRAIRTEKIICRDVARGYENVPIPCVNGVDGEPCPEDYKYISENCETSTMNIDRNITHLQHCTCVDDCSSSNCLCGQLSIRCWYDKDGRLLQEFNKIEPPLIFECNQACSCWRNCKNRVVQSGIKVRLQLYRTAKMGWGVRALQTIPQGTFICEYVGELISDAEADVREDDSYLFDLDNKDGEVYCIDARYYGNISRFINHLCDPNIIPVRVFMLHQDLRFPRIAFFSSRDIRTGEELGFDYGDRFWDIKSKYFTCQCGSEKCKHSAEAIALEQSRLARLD
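AlphaScreen read-out: biotin-H3K9 peptide (500 nM) methylation by 20 nM enzyme with 20 uM SAM, 2 h at room temperature after 15 min compound preincubation; anti-monomethyl H3K9 antibody plus donor/acceptor beads, 10 min dark.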
JMJD2A Tudor inh = inhibitors of human JMJD2A Tudor domain; AlphaScreen JMJD2A-Tudor / H3K4me3 peptide binding; AID 504339; 4.4% of 390,000 active; Potency, µM (series often up to 114 µM), inactives show top-dose activity change, negative = inhibition, actives largely listed as inhibitors; O75164; further: on the % scale 0 is the no-effect control and ±100 the full control effect; nearly all actives have a fitted effect of over 50% in size
Sfp inh = Sfp phosphopantetheinyl transferase inhibition | Q9F4F7 | Biochemical Sfp PPTase activity, qHTS | Potency, µM, inactives show largest response in the series, negative = inhibition, actives largely listed as inhibitors | 3.5% of 310,000 active | AID 1490;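 further: the enzyme is Sfp with the accession as filed and its product quenches rhodamine fluorescence; 0% = enzyme reaction without inhibitor and -100% = no enzyme wells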
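After 15 min at room temperature with compound, 15 nM Sfp received 5 uM rhodamine-CoA plus 12.5 uM BHQ-2-ybbR (50 mM Hepes pH 7.6, 10 mM MgCl2). Rate came from the fluorescence difference over 30 min, ex 525/em 598 nm.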
BAZ2B inh = inhibitors of human BAZ2B bromodomain; Potency, µM (top dose mostly 114 µM), for the others: at the top dose activity change, negative = inhibition, usual class: inhibitors; AlphaScreen BAZ2B-H3K14Ac peptide displacement; 4.4% of 360,000 active; Q9UIF8; further: on the % scale 0 is the no-effect control and ±100 the full control effect; nearly all actives have a fitted effect of over 60% in size
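Multi-concentration screen (max 110 uM) measuring displacement of acetylated histone H3 peptide from BAZ2B by AlphaScreen, using 50 nM protein, 50 nM peptide and 10 ug/mL streptavidin donor plus Ni-chelate acceptor beads.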
* marks the source's active call; other numbers are inactive results; u = inconclusive; x = no result given; [ ] = dose if it differs, or a comment. A selection: hits, their analogues and other compounds. The true share with any hit is near 12%. The call rests on the fitted dose curve; in most records, active means well fitted curve in the direction sought with a large enough effect; inconclusive means small, poorly fitted or top-dose-only effect, or another doubt; inactive means no such curve, though single readings can be large; an effect the other way counts as inactive or inconclusive. Potency means the concentration at half of the fitted maximal effect.

SMILES	HP1b binding inh	G9a block	JMJD2A Tudor inh	Sfp inh	BAZ2B inh
Cc1cc(=O)oc2c(O)c(O)ccc12	18%	x	10µM*	45µM*	x
CC/C(=C\c1oc2cc3ccccc3cc2[n+]1CC)Nc1ccccc1	42%	5.6µM*	-17%	-38%	79µM*
O=C(CSc1ncn[nH]1)N1N=C2/C(=C/c3ccco3)CCCC2C1c1ccco1 (centres undefined)	-25%	50µM*	56µM*	-20%	u
CC(C)NC(=O)CSc1nnc(-c2ccncc2)n1-c1ccccc1	30%	19%[59 µM]	-18%	1%	6%
CCOc1ccc(/C=C2\SC(=S)NC2=O)cc1OC	-4%	13µM*	-31%	-6%	u
O=C(NNC(=S)NCC1CCCO1)c1cccc(S(=O)(=O)N2CCOCC2)c1 (centres undefined)	20%	50µM*	-10%	27%	-3%
O=c1ccc2cc3c([nH]c4ccc(Br)cc43)oc-2c1O	x	u	x	22µM*	45µM*
CC(C)c1ccc(C2/C(=C(\O)c3ccc4c(c3)OCCO4)C(=O)C(=O)N2CCN2CCOCC2)cc1 (centres undefined)	48%	u	-30%	-9%	-15%[57.1 µM]
CNc1nc(NN)nc(Nc2ccccc2)n1	41%	-8%[0.501 µM]	25µM*	10%	28µM*
CC(NC(=O)c1ccccc1Br)c1nnc(SCC(=O)NC2CCCCC2)n1C (centres undefined)	15%	1%[59 µM]	-8%	2%	8%
CC1=NN(C(N)=S)C(=O)C1N=Nc1ccc([N+](=O)[O-])cc1 (centres undefined)	u	79µM*	u	1%	-34%
CCc1nnc(NC(=O)CCC(=O)Nc2ccc(C)cc2)s1	10%	12%[0.0925 µM]	3%	-1%	2%
COc1cc(C(C2C(=O)CC(C)(C)CC2=O)C2C(=O)CC(C)(C)CC2=O)cc(OC)c1OC	54%	45µM*	-10%	u	1%
COc1ccccc1NC(=O)/C(C#N)=C/c1cccnc1	28%	-15%	8%	9%	-11%
CC(C)(C)c1ccc(C(=O)NCC(=O)OC(C(=O)Nc2cc(C(F)(F)F)ccc2Cl)c2ccccc2)cc1 (centres undefined)	x	x	-21%	x	x
S=c1[nH]nc(CSc2nc3ccccc3s2)n1C1CCCCC1	-20%	10µM*	u	-16%	u
Cc1c(Cc2ccccc2)c(=O)oc2cc(O)ccc12	31%	8%	-2%[11.4 µM]	-2%	2%
COc1ccccc1OCC(=O)NCCS(=O)(=O)N1CCN(c2ccccc2OC)CC1	23%[57 µM]	7%[59 µM]	-2%	x	0%
CCOC(=O)c1c(O)c(Cl)c(C)[nH]c1=O	5%	-10%	79µM*	19%	x
COC(=O)c1c(SCC(=O)Nc2cc(C)cc(C)c2)[nH]c2ccccc2c1=O	41%	10%[59 µM]	-9%	x	1%
CCOC(=O)CSC1=NC(=O)CS1	29%	u	-14%	79µM*	u
CCCc1cc(C(=O)NNC(=S)Nc2cccc(C)c2)cs1	u	8.9µM*	-25%	9%	-24%
NC(=O)N/N=C/c1c(O)ccc2oc3c(c12)CCCC3	27%	x	-12%	4%	-15%
CCn1c(=O)c2sccc2n2c(CCC(=O)Nc3ccc(OC)c(Cl)c3)nnc12	44%	8%[59 µM]	-5%	x	8%
COc1ccc2c(c1)c(=O)oc1cc(OCC(=O)N3CCCC(C)C3)ccc12 (centres undefined)	13%	0%[12.7 µM]	-24%	6%	-1%
SMILES	HP1b binding inh	G9a block	JMJD2A Tudor inh	Sfp inh	BAZ2B inh
Nc1c(Cl)ncnc1N/N=C/c1ccnc2ccccc12	9%	u	6%[57.1 µM]	35µM*	5%
COc1cc(/C=C/C(=O)O)cc(S(=O)(=O)Nc2cc(Cl)c(Cl)cc2Cl)c1OC	-7%	x	-15%	13%	-10%
CC(Oc1ccc2c3c(c(=O)oc2c1)CCCC3)C(=O)NC1CC(C)(C)NC(C)(C)C1 (centres undefined)	31%	13%	-17%	4%	1%
CC(C)(C)c1ccc(CN2N=Nc3ccccc3S2(=O)=O)cc1	-11%	-24%[0.0925 µM]	-12%	2.8µM*	-11%
CCCc1nc2sc3c(c2c(=O)n1NC(=O)CCC(=O)OC)CCCC3	-16%	-30%	-13%	5%	-3%
Cc1nc(-c2ccc(S(=O)(=O)N3CCN(C4c5ccccc5-c5ccccc54)CC3)s2)cs1	u	56µM*	-12%	11%	-29%
CCOc1ccc(C(=O)CCN2CCCCC2)cc1	53%	8.9µM*	5%	-3%	39%
CCOc1ccc(-c2n[nH]c(=S)o2)cc1	23%	5µM*	u	1%	x
COc1ccc(N2CCN(C(c3cc(OC)ccc3OC)c3nnnn3CC3CCCO3)CC2)cc1 (centres undefined)	0%	14µM*	79µM*	15%	50µM*
Cc1ccc(Cn2ccc(=O)c(OCc3ccccc3)c2C)cc1	44%	-1%	-4%	16%	8%
CCCCCC(=O)Nc1cccc(C2=NOC3(C2)C[C@H](C(N)=O)N(C(=O)c2ccccc2)C3)c1 (some centres undefined)	38%	-11%[59 µM]	-32%	14%	-18%
O=c1[nH]c(=O)n(Cc2ccccc2)c2nc(-c3ccco3)cc(C(F)(F)F)c12	31%	-5%[59 µM]	-2%	-7%	17%
COC(=O)c1ccc(CN2C(=O)c3ccccc3C2=O)o1	19%	19%[59 µM]	-1%	6%	11%
N#Cc1c(Cl)nsc1NCCN1CCOCC1	40%	-8%	3%	13%	-2%
COc1ccccc1-c1nccc(NCc2cccs2)n1	x	-1%[0.501 µM]	x	79µM*	x
O=c1c2c(C(F)(F)F)cc(C(F)(F)F)nc2[nH]n1-c1ccccc1	-23%	7.9µM*	u	-8%	u
Cc1csc(NC(=O)CSc2ncnc3ccccc23)n1	25%	91%	-17%	6%	8%
O=c1cc(/N=C/c2coc3cc(Br)ccc3c2=O)[nH]c(=S)[nH]1	9%	-44%	-25%	14%	u
COc1ccc(N2CCN(c3ncnc4nc[nH]c34)CC2)cc1	48%	-18%	-12%	5%	4%
O=C(NC(=S)Nc1ccc(N2CCOCC2)cc1)c1ccc(Cl)cc1	-12%	u	-11%	-12%	0%
COC(=O)c1ccc(N2CCN(CC(=O)c3ccc(C)cc3)CC2)c([N+](=O)[O-])c1	30%	x	-32%	x	x
CC(=O)[C@@H]1[C@@H]2C(=O)N(C3CCCCC3)C(=O)[C@@H]2C2c3ccccc3C=CN21 (some centres undefined)	x	-41%[0.501 µM]	x	-29%	u
COc1ccc(Br)cc1C1SCCN1S(C)(=O)=O (centres undefined)	22%	3%[2.33 µM]	6%	-10%	2%
